Only some compounds are listed: those with a hit (about 2.4% of all), similar ones and a draw of the others.
CHT inh: inhibitors of human choline transporter CHT; High affinity choline transporter 1 (Homo sapiens), Q9GZV3; CHT-expressing cells, membrane potential dye, choline response; active compounds read low; B-score at 10 µM; hit rate 0.86% among 310,000; AID 488975, 2010;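 active means B-score over 3 SD under the library average, and starting fluorescence ratio not unusually high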;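 further: choline stimulus applied at its EC90 after an EC20 pre-addition; B-score computed on integrated fluorescence ratio after choline addition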
TMEM16A act: TMEM16A chloride channel activators or potentiators, primary screen, cell-based, HTS. Anoctamin-1 (Mus musculus), Q8BHY3. HEK293 TMEM16A/YFP-H148Q/I152L, iodide quench fluorescence; active compounds read low. B-score at 10 µM. hit rate 0.3% among 340,000. AID 623877, 2012;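 active means fluorescence-ratio B-score plate-corrected deviation score at least 3 library SD below zero, with starting fluorescence score within 5 deviations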;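 further: channel opened by trigger with iodide after compound preincubation; score built on the fluorescence ratio of max minus min over baseline; more negative score means more quench and so TMEM16A activation or potentiation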
CHT PAM: CHT positive allosteric modulators, primary screen, cell-based, membrane potential dye, choline EC20; AID 488977, 2010; High affinity choline transporter 1 (Homo sapiens), Q9GZV3; hit rate 0.49% among 310,000; B-score at 10 µM; CHT-expressing cells; active compounds read high; LV-AA mutant CHT in HEK293 cells;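 active means initial fluorescence not abnormally high and integrated response B-score, plate-corrected, over 3 SD above library mean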
ANO1 block: TMEM16A chloride channel inhibitors, primary screen, cell-based, HTS; Anoctamin-1 (Mus musculus), Q8BHY3; HEK293 TMEM16A/YFP iodide influx fluorescence, ionomycin; normalized B-score (activity score, 25-100; higher = stronger inhibition) at 10 µM; hit rate 1.2% among 310,000;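 active means ratio plate-corrected score three or more library SD toward inhibition, starting fluorescence score within five deviations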;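 further: score derived from kinetic fluorescence span divided by baseline fluorescence per well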
CHT activ conf: CHT activators, confirmation, cell-based, membrane potential dye, duplicate. shares compounds with CHT PAM. CHT-expressing cells, membrane potential dye fluorescence (FDSS); % of choline EC20–EC90 response window; HEK293 expressing CHT LV-AA mutant; choline added at its EC20. activation, % at 10 µM. hit rate 91% among 2,500. AID 504833, 2011;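 active means primary screen active, with duplicate mean activation above negative control mean plus 3 SD, cut at about 11% in these data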
HEK293 MP dye: membrane potential response in parental HEK293 cells, counter-screen for CHT activator project, cell-based, membrane potential dye | shares compounds with CHT PAM | membrane potential dye fluorescence (FDSS); measured after EC20 choline addition | ratio readout change at 10 µM, hits read low | hit rate 62% among 2,500 | AID 623908, 2012;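 active means duplicate-averaged ratio beyond 3 SD from buffer wells, up or down, though filed actives are nearly all decreases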
Each line names hits and unclear results; the compound was inactive in the other large screens (follow-up assays come after a bar, where shown).

COc1ccc(CC(=O)n2c(CC#N)nc3ccccc32)cc1OC	none
CCCN(CCC)C(=O)c1oc2ccccc2c1NC(=O)Cc1cccc(OC)c1	CHT PAM 16 | CHT activ conf 29 | HEK293 MP dye inactive
OCCCNc1ncnc2sc3c(c12)CCN(Cc1ccccc1)C3	CHT PAM 6.2 | CHT activ conf 49 | HEK293 MP dye -53
CCCCN(CCCC)CC(O)COc1ccccc1C(=O)Nc1ccccc1 (configuration not stated)	CHT PAM 7.1 | CHT activ conf inactive | HEK293 MP dye inactive
Cn1c(Cc2ccccc2)nnc1SCc1ccc(C(=O)O)cc1	none
Nn1c(SCC(=O)N2CCCCCC2)nnc1-c1ccco1	none (no result: CHT inh, CHT PAM, ANO1 block)
O=C1C2C(C(=O)N1/N=C/c1cc([N+](=O)[O-])c(O)cc1O)C1C=CC2C12CC2 (configuration not stated)	none
COc1cc(NS(C)(=O)=O)ccc1Nc1c2ccccc2nc2ccccc12	CHT PAM 8.29 | CHT activ conf 13.3 | HEK293 MP dye -54
Cc1cc(C)n2nc(C(=O)N/N=C/c3ccccc3Cl)nc2n1	none
COc1ccc2nc(N(CCN(C)C)C(=O)/C=C/c3cccs3)sc2c1	CHT PAM 7.18 | CHT activ conf 34.5 | HEK293 MP dye -31.6
CN(C)S(=O)(=O)Oc1ccc(Cl)cc1C(=O)Nc1cccc(C(F)(F)F)c1	none
CN(CC(=O)Nc1ccc(F)cc1)C(=O)c1cccc(S(=O)(=O)N2CCN(c3ccc(F)cc3)CC2)c1	none
CCN1CCN(C(=O)c2ccc3c(=O)n(C4CCCC4)c(=S)[nH]c3c2)CC1	none
COCCCNC(=O)Cn1ncc2ccsc2c1=O	none
CCc1ccc(CN(C)C(=O)CCc2nc3ccccc3n(-c3ccc(OC)cc3)c2=O)cc1	ANO1 block 100 | CHT activ conf 25.7 | HEK293 MP dye inactive
CCS(=O)(=O)C1=NN2C(=N)/C(=C\c3ccc(OC(=O)c4ccco4)cc3)C(=O)N=C2S1	none
O=C(Nc1ccc(S(=O)(=O)Nc2nccs2)cc1)c1nn(-c2ccc(F)cc2)ccc1=O	CHT PAM 6.3 | CHT activ conf 37 | HEK293 MP dye -36
COc1ccc(-c2csc(N(CCCN(C)C)C(=O)c3ccc(C)cc3)n2)cc1	none
N#Cc1c(NC(=O)CN2C(=O)c3ccccc3C2=O)oc(-c2ccccc2)c1-c1ccccc1	none
CCCCN(CCCNC(=O)c1ccc(CS(=O)(=O)c2c(Cl)cccc2Cl)o1)Cc1ccccc1	none | CHT activ conf 44 | HEK293 MP dye -42
OCCNc1nc(N2CCN(Cc3ccccc3)CC2)nc2ccccc12	none | CHT activ conf 60 | HEK293 MP dye -72
CCOC(=O)c1c(CSc2ccccc2)n(C)c2cc(Br)c(OCC(O)CNC(CO)(CO)CO)cc12 (configuration not stated)	none
CCC(=O)N1CCN(c2cc(N3CCN(C)CC3)c(F)cc2[N+](=O)[O-])CC1	CHT PAM 7.97 | CHT activ conf 56.7 | HEK293 MP dye -58.4
CN(C)CCCN(C(=O)c1ccco1)c1nc2c(F)cccc2s1	none | CHT activ conf 45 | HEK293 MP dye -58
CCn1c(C(=O)NCCCc2ccccc2)cc2sccc21	CHT PAM 6.56 | CHT activ conf 25.1 | HEK293 MP dye inactive
O=C(NC(=S)Nc1ccccc1N1CCCCC1)c1ccco1	none
Cc1ccc2c(CSc3nc4ccccc4c(=O)n3CCCO)cc(=O)oc2c1C	CHT PAM 6.9 | CHT activ conf 15 | HEK293 MP dye inactive
Cc1ccc2c(CSc3nnc4ccccn34)cc(=O)oc2c1C	none
COCCn1c(SCC(=O)N2CCCc3ccccc32)nc2cccnc21	none
COC(=O)Cc1ccc(NC(=S)NCc2cccc(OC)c2)cc1	none
N#Cc1ccc(-c2nc3ccc(Br)cc3c(=O)n2O)cc1	none
CS(=O)(=O)Nc1cccc(C2=NN(S(=O)(=O)c3ccccc3)C(c3ccco3)C2)c1 (configuration not stated)	none | CHT activ conf 26 | HEK293 MP dye inactive
CN(C)S(=O)(=O)N(CC(=O)NCCSCc1ccc(Cl)cc1)c1ccccc1	CHT PAM 8 | CHT activ conf inactive | HEK293 MP dye inactive

Compound activity (PubChem)
